# Assay results taken from the supplement of paper PMC6555819.
# Legend:
# Assay in all cases: PBM binding z-score (relative to random genomic background probes); higher = stronger binding; sequences stand for … in GC…GCGATTGACAGCGTAGAATGAAGG
# [1] = test system: FXR:RXRa (NR concentration 270 nM, RXRa partner concentration 90 nM)
# Method in brief: (§1)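 Each nuclear receptor dimer, without ligand, was incubated for 1 h on custom Agilent 4×180K protein-binding microarrays. Binding was detected with antibodies against each partner (one per run), and scanned fluorescence was regression-normalized. The binding z-scores are referenced to random human genomic background probes.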
# [2] = test system: LXRa:RXRa (NR concentration 270 nM, RXRa partner concentration 90 nM)
# Method in brief: as §1
# [3] = test system: LXRa homodimer (NR concentration 270 nM)
# Method in brief: as §1
# [4] = test system: LXRb:RXRa (NR concentration 270 nM, RXRa partner concentration 90 nM)
# Method in brief: as §1
# [5] = test system: LXRb homodimer (NR concentration 270 nM)
# Method in brief: as §1
# [6] = test system: PPARa:RXRa (NR concentration 270 nM, RXRa partner concentration 90 nM)
# Method in brief: as §1
# [7] = test system: PPARg:RXRa (NR concentration 180 nM, RXRa partner concentration 90 nM)
# Method in brief: as §1
# [8] = test system: PPARg:RXRa 270nM:90nM, anti-RXR (NR concentration 270 nM, RXRa partner concentration 90 nM)
# Method in brief: as §1
# [9] = test system: PPARg:RXRa 30nM:10nM, anti-RXR (NR concentration 30 nM, RXRa partner concentration 10 nM)
# Method in brief: as §1
# [10] = test system: PPARg:RXRa 90nM:30nM, anti-RXR (NR concentration 90 nM, RXRa partner concentration 30 nM)
# Method in brief: as §1
Sequence,PBM binding z-score [1],PBM binding z-score [2],PBM binding z-score [3],PBM binding z-score [4],PBM binding z-score [5],PBM binding z-score [6],PBM binding z-score [7],PBM binding z-score [8],PBM binding z-score [9],PBM binding z-score [10]
GGAACGAGGGCAAGTTGATAGCTGAGTTTGATGG,0.775,0.137,-0.459,0.185,-0.455,1.59,0.992,1.03,0.138,0.467
GCTAGTTGGTCAGTATAAGGTCACACACCGGTCG,3.04,2.87,3.48,2.64,0.601,3.23,1.38,2.09,0.612,1.37
TCTAGTTGGTCAAAGGTTACACACTCGAAATGCG,2.63,3.13,1.38,3.04,0.929,5.08,9.84,8.86,8.99,9.47
TGTCAAAGTTCAAATGTAACGTAAGTATCCACAC,7.51,6.72,5.84,4.79,3.48,5.53,8.25,7.12,5.15,6.93
CTCGAAAGGTCGGGTGAGGTGAGTATACGGATAA,3,2.3,0.0705,2.18,0.195,3.49,1.32,1.78,0.448,1.04
AATACAGTGTCATCGTAGGCCAGAGTACGCACAG,0.397,1.79,-0.224,0.401,-0.022,0.815,1.05,0.517,0.42,0.495
TAGCCTAGGTCATGCGGGCCAGAATAGTGTCGGC,4.39,3.19,0.255,1.79,-0.467,3.93,2.58,2.53,0.103,1.54
ATATGTAGGTTACATCCAGGTCATTCAGGCTATG,2.67,4.56,3.72,3.08,0.989,4.38,5.7,4.88,2.67,4.04
GCTGCTAGGTCAACTGATGCTCAGCTAAAGCTCG,4.03,2.63,-0.106,1.88,-0.349,3.79,2.66,3.35,0.299,2.26
TCATATAGGTAACCAGGTGAAAGTCCGTAAGTTA,0.67,0.846,0.139,1.04,0.073,2.95,4.7,4.35,4.08,4.4
CCTCGGAGGACAACAGGAGGTCAGAGCTGCCAGA,1.12,2.26,1.95,1.36,-0.474,1.99,0.527,0.477,-0.553,0.529
TCTTGTATATCAATAGAGGTTAAGAAAGTGCGCT,0.889,3.66,0.646,1.74,0.472,1.77,0.559,1.69,3.02,2.45
CGAACTAGGTCATCCAGGAAAGTGAATACATTGA,4.43,2.64,0.469,2.15,0.453,5.01,7.91,6.29,4.25,5.91
CGAAAGAGGGCATGAGTTGATAGCAAATGCCGAT,0.277,0.423,-0.431,0.0383,-0.529,1.7,1.14,1.19,0.0878,0.644
ATCTCTAGGTAAAAGCTCAGTGAATCCCGAGGAT,-0.219,-0.28,-0.281,-0.514,0.446,0.485,1.13,2.55,1.27,2.35
ATATGTAGGTTAAGGGTCATTTAGGTTGGTTCGC,5.62,4.94,3.45,4.87,1.82,6.75,11.6,9.62,10.6,11
CCTAGTTGGTCAAGGCCACACACGCTATAGGTAC,0.421,0.312,0.477,0.547,0.294,0.252,0.917,0.608,-0.0145,0.142
CCTACTTGGTCAAGGTCACACACGCTATAGGTAC,4.25,4.24,2.32,4.05,1.7,4.33,3.75,3.87,1.38,2.72
TCATATAGGTAATACACGTGAAAGTCGGCATCTA,1.26,0.929,0.413,1.06,0.455,1.13,1.1,2.03,3.93,2.92
AGAATGAGGTTATTAAGGTCAGGGAATTGCGGTC,4.55,4.8,3.44,3.59,0.546,4.4,3.54,4.22,1.62,3.18
ATCTGTAGGTAAAGTTCAGTGAAAGATCGATAGA,0.691,1.44,1.19,1.01,0.396,2.28,3.37,4.2,2.41,3.78
ATCGAAAGGTCGACGAGGTGAGCATACACCGTTT,4.55,3.16,0.0611,2.6,0.486,4.14,2.93,3.33,0.968,2.23
GCTATCAGTTGAAAGGGCAACCGAATGATTCTCG,0.0237,0.591,0.000257,0.46,-0.626,1.99,1.65,2.77,1.35,2.69
CCTTACGGGTCATTCCAGGTTATAGCATCGGAGT,6.28,7.32,2.01,4.7,0.548,4.94,3.32,4.21,1.14,2.4

Sequence,PBM binding z-score [1],PBM binding z-score [2],PBM binding z-score [3],PBM binding z-score [4],PBM binding z-score [5],PBM binding z-score [6],PBM binding z-score [7],PBM binding z-score [8],PBM binding z-score [9],PBM binding z-score [10]
CGTCAAAGTTCAACTTAGGTAACGTAAAGCACGC,7.46,6.58,4.88,4.63,2.58,5.35,5.28,5.78,2.4,4.66
CAAACTAGGTCACAGAGGTCAAGGTCCGTGCGTA,7.39,6.46,5.6,5.68,1.33,6.48,10.1,8.21,6.84,8.39
CAAACTAGGTCACCCGAAGGTCAAAGTCCGCATG,6.1,6.03,4.86,5.07,1.57,6.24,9.64,8,5.77,7.5
CAAACTAGGTCAAGAGTTCAAAGTCCGCTTCCCG,5.67,5.69,6.24,4.15,1.05,6.1,9.08,7.81,6.8,8.19
TAGCCTAGGTCAGATCGGGCCAGTACACGCTATA,2.56,1.36,-0.186,0.718,-0.385,1.82,0.74,0.997,-0.169,-0.0312
AGAATGAGGTTATACGTCGATCAGGGAAGAAAGT,2.16,1.54,-0.164,1.29,0.0862,3.16,2.32,2.99,1.45,2.25
CCGAGTAGGTTATGGGGCACTCAGGCAACGGTGA,0.104,0.294,-0.464,0.136,-0.707,2.08,3.55,4.33,2.45,4.11
AGTCAAAGTTAACTAGGTAACGTAAGATTCAGCT,-0.192,0.0304,-0.49,-0.0459,-0.318,2.16,2.33,2.5,0.593,1.89
TCTATTAGTTGATTAGGGCAACCGGAACAGCGGA,0.61,0.628,0.183,0.539,0.503,0.953,0.188,1.84,3.7,2.79
ACTAGCAGGCGAAGTTTGGGTCACTCAAACAAAG,-0.1,-0.222,-0.509,0.307,-0.961,1.22,-0.19,0.0876,-0.449,-0.106
GCTAGTTAGTCAGTAAAAGGTCACACACCGGTCG,3.12,4.12,4.46,3.91,0.32,4.56,3.96,5.48,3.89,5.04
TCGAGTAGGATAGTCGGGGCATTCAGCCAACATA,-0.379,-0.526,-0.613,-0.239,-0.624,-0.194,-0.199,0.184,0.98,0.413
ATCTCTAGATAAAAGTTCAGTGAATCCCGAGGAT,0.0145,0.704,1.41,0.746,0.367,1.59,1.74,3.39,1.72,3.2
CCTAATTGGTCAGGAGGTCACACACCGGATATGA,3.74,3.59,2.27,3.64,1.07,4.42,3.88,4.51,2.08,4.16
CAAACTAGGTCAAGACGTCAAAGTCCGCTTCCCG,3.84,2.6,0.426,1.79,0.329,4.81,7.43,6.72,4.47,6.25
TTGCCTAGGTCATGGGCCAGTATACCACGCGAAC,4.71,3.43,0.623,2.49,-0.439,4.25,3.7,3.59,0.614,2.48
TTACCAAGGTGAAGGTGGTTGATCCCTCTGTAGA,0.468,0.457,-0.29,0.0076,-0.769,1.41,0.605,1.37,0.889,1.13
ACTCGGAGGACAAAGGTTAGAGCTACGCCAGTGA,0.928,1.08,0.0666,0.618,-0.716,2.93,4.75,5.11,3.29,5.35
ATATGTAGGTTTCATCCGGGTCATTCAGGCTATG,1.4,1.72,0.315,2.07,0.658,3.09,2.23,2.17,0.721,1.43
AATACAGGGTCATCGGAGGCCAGAGTACGCACAG,7.32,6.52,2.37,4.98,1.28,6.1,6.72,6.12,2.64,4.8
CAAACTAGGTCAAGAGGTCAACGTCCGCTTCCCG,6.68,6.31,5.46,5.27,1.55,6.6,9.74,8.42,7.54,8.92
AGATTGAGGTTATACGTAGATCAGGGAAGAAAGT,1.82,1.79,0.26,1.37,0.202,2.91,1.21,1.56,0.644,1.05
ACTCCGAGGACAAAGGTCAGAGCTACGCCAGTGA,4.86,4.4,1.86,3.99,0.764,4.91,8.48,7.6,6.18,8.09
TAGCCTAGGACATTCAGGGGCCAGTATAGAAAGC,-0.499,-0.54,-0.456,-0.243,-0.646,-0.572,0.256,-0.544,-0.505,-0.409
